Compound activity: PubChem BioAssay, National Center for Advancing Translational Sciences (NCATS)
In the library only some 21% were active in any assay of this set; here they are far more common.
Cycloheximide cs: counter-screen hit for Shiga toxin inhibitors, cycloheximide. cell reporter, cycloheximide protein synthesis inhibition counterscreen. max response, %. actives 12% (n = 300,000). AID 2314; in the data active = max response mostly above about 13%, no sharp cut-off; inactive = mostly below about 14%; also: read at 38.3 µM for the half of the compounds with a filed dose; 0% is about no effect
Pf growth 96h: P. falciparum growth inhibition at 96 hour, primary screen for plastid delayed-death inhibitors. P. falciparum luciferase reporter growth, 96 h. Potency, µM (titrated, usually from 28.7 µM), without a hit: top-dose activity change, negative = inhibition, most hits filed as inhibitors. actives 6.9% (n = 320,000). AID 504834; also: potency is read from the fitted curve at half-maximal effect; % is scaled to controls: 0 for no effect and ±100 for the full control effect
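Luminescence readout: decreased luciferase signal marks inhibited growth of reporter-expressing P. falciparum in infected red cells (2% hematocrit, 0.05% parasitemia final), exposed to compound two generations (96 h, 37 C, 5% CO2).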
Shiga toxin inh: blocks Shiga toxin action in Vero cells | inhibition, % at 38.7 µM | Vero cells, Shiga toxin protein synthesis inhibition reporter | actives 9.2% (n = 290,000) | AID 2315; in the data active = inhibition mostly above about 28%, no sharp cut-off; inactive = mostly below about 43%; also: 0% is about no effect
Pf growth 48h: inhibits P. falciparum growth in the first generation, 48 h. P. falciparum luciferase growth in erythrocytes, 48 h. Potency, µM (series often up to 28.7 µM), without a hit: at the top dose activity change, negative = inhibition, most hits filed as inhibitors. actives 5.9% (n = 310,000); also: potency is read from the fitted curve at half-maximal effect; % is scaled to controls: 0 for no effect and ±100 for the full control effect
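Parasite viability was followed by luminescence of a genomically integrated firefly luciferase. Cultures held 0.1% parasitemia at 2% hematocrit (final), incubated under 5% CO2 at 37 C.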
Active calls of the source: *; i = inactive; ? = inconclusive; · = no result shown; + = active, no number. Unless noted, calls follow the shape of the dose curve; as a rule, active = well fitted inhibition curve with a large enough effect; inconclusive = small, poorly fitted or top-dose-only effect, or another doubt; inactive = no such curve, though single readings can be large or run the other way.

SMILES	Cycloheximide cs	Pf growth 96h	Shiga toxin inh	Pf growth 48h
Cc1cc(N2CCOCC2)n2nc(C)c(-c3ccc(Cl)cc3)c2n1	0.8	-19.6%	-4.7	-11.3%
CCOC(=O)C1=C(C)NC2=C(C(=O)C(C(=O)OCC)C(c3ccc(OC)cc3)C2)C1c1ccccn1 (configuration not stated)	-1.7	8.8%	-3.9	?
CCCC(=O)c1c(C)c2ccccc2n1C	-0.5	3.29µM*	35.7	-12.2%
C/C(Cn1nc([N+](=O)[O-])cc1C)=N\NC(=O)c1ccc(O)cc1O	30.3*	-26.7%	38.8	-20.1%
Cc1c(NC(=O)C2CCCN2S(=O)(=O)c2ccc(Cl)cc2)c(=O)n(-c2ccccc2)n1C (configuration not stated)	-3.7	?	-17.4	·
O=C(NNS(=O)(=O)c1ccccc1[N+](=O)[O-])c1cccc([N+](=O)[O-])c1	-0.7	-7.4%	-5.5	3.3%
CCO/C=N/Nc1nc(C(F)(F)F)nc2c1cnn2Cc1ccccc1	-6.0	?	-9.0	?
CC(=O)N1CCN(Cc2nc(-c3cccc(Cl)c3)no2)CC1	18.1*	12.1%	43.4*	24.9%
Cc1ccc(N2CC(C(=O)NCCS(=O)(=O)N3CCN(c4ccccc4)CC3)CC2=O)cc1C (configuration not stated)	5.9	129.1%	-1.9	?
Cc1ccc(C(=O)NCc2ccco2)cc1S(=O)(=O)N1CCOCC1	0.8	-6.6%	-3.1	?
Clc1cccc(C[n+]2cc(-c3ccccc3)n3c2CCC3)c1	8.7	0.185µM*	17.1	2.08µM*
Cc1[nH]c2ccc(F)cc2c1CCN(Cc1cccnc1)C(=S)Nc1ccc(F)cc1	5.3	7.38µM*	-0.6	4.15µM*
CCOC(=O)CN1C(=O)S/C(=C/c2ccc(C)o2)C1=O	24.4*	9.9%	46.5*	18.5%
COc1cc(NC(=O)c2cccnc2)ccc1-c1cc2ccccc2oc1=O	9.5	57.0%	-10.6	-5.4%
CCOC(=O)C1=C(Cc2ccc(Cl)cc2)C(=O)c2ccccc2C1=O	12.3	·	40.2	?
CCN(CC)c1ccc2c(c1)C(=O)N(C)C2=O	33.4*	37.3%	72.2*	50.4%
O=C(Cn1ncc(Cl)c(Cl)c1=O)N1CCOCC1	22.9*	?	37.9*	?
CCCC(=O)NC(=S)Nc1ccc(C(C)=O)cc1	55.1*	1.1%	57.0*	81.3%
O=C(Nc1ccc2c(c1)OCO2)N1CCN(c2ccccc2Cl)CC1	51.8*	-11.2%	84.6*	·
CN(C)c1ccc(S(=O)(=O)N2CCCCC2)cc1NC(=O)CCNC(=O)c1ccco1	·	?	·	11.7µM*
CNC(=O)C(C)Sc1ccc(S(=O)(=O)N2CCOCC2)cn1 (configuration not stated)	·	30.2%	·	38.2%
O=C(O)CSc1cc(NS(=O)(=O)c2cccc([N+](=O)[O-])c2)c2ccccc2c1O	12.9*	?	10.9	10.4µM*
CC(Oc1ccc(Br)cc1)C(=O)N1CCN(c2ccccn2)CC1 (configuration not stated)	-1.5	-1.3%	-8.9	-4.4%
Cc1cc(N/N=C/c2ccc(Cl)cc2Cl)nc(NCc2ccccc2)n1	-1.9	?	-7.7	0.329µM*
COc1ccc([N+](=O)[O-])cc1NCC(=O)Nc1cccc(S(=O)(=O)N2CCCC2)c1	·	?	·	5.22µM*
SMILES	Cycloheximide cs	Pf growth 96h	Shiga toxin inh	Pf growth 48h
COc1ccc(-c2nc(C#N)c(N3CCN(c4ccccc4)CC3)o2)cc1	-2.4	-4.1%	-2.9	-4.2%
O=S(=O)(Nc1ccncc1Cl)c1ccc2ccccc2c1	0.5	4.1%	16.2	7.2%
N/C(=N\OC(=O)c1cccc(Br)c1)c1ccc(Br)cc1	-0.8	1.85µM*	0.4	48.0%
O=C(CSc1nnc(-c2ccc(O)cc2)o1)Nc1ccccc1	28.2*	37.5%	60.6*	-74.8%
COC(=O)c1ccc(C23CC4(C2)[C@H](CN(CC2CCCCC2)[C@@H]4c2ccccc2)C3c2ccc(C(F)(F)F)cc2)cc1 (some centres not stated)	-2.4	?	-5.2	?
C#CCOCCOCCOCCNc1nc(N2CCN(C(=O)CCCCCCCCCCNC(=O)[C@H](CCCCN)n3cc(CCCC(=O)O)nn3)CC2)nc(N2CCN(C(=O)CCCCCCCCCCNC(=O)[C@@H]([C@H](C)O)n3cc(C)nn3)CC2)n1	·	5.86µM*	·	5.22µM*
Cc1ccc(S(=O)(=O)N2CCOCC2)cc1NC(=O)CSc1nc2ccccc2c(=O)n1Cc1ccccc1	-5.0	5.22µM*	-13.1	?
Fc1ccc(CN2CC[C@H]3C=CCc4cccc(c43)C2)cc1	·	?	·	10.4µM*
O=C(NCC1CCCO1)c1ccc2c(c1)C(=O)N(c1cccc([N+](=O)[O-])c1)C2=O (configuration not stated)	-1.3	-8.4%	-12.5	30.2%
COC(=O)c1cc(CNC(=O)c2sccc2-c2ccccc2)ccc1OC	-0.5	6.9%	-0.9	1.9%
COc1ccc(Cl)cc1NS(=O)(=O)N1CCOCC1	-3.8	46.5%	-5.5	-4.7%
CC1=NN(C(N)=S)C(=O)C1N=Nc1cccc(C(=O)O)c1 (configuration not stated)	-0.4	124.6%	9.9	64.4%
Cc1occc1C(=O)N/N=C/c1ccc2c(c1)OCO2	25.9*	440.0%	67.2*	105.2%
CC(=O)c1ccc(NC(=O)CSc2nnc(-c3ccco3)o2)cc1	17.2*	?	36.5	41.8%
CC(=O)c1ccc(S(=O)(=O)N2CCN(C(C)=O)CC2)cc1	-0.9	24.7%	-8.5	0.0%
CN(C)CCCN(C(=O)c1cccs1)c1nc2cc3c(cc2s1)OCO3	17.0*	?	40.2	53.3%
CN(C)c1ccc(C(C(=O)NCc2ccccc2)N(Cc2cccnc2)C(=O)c2snc(C(N)=O)c2N)cc1 (configuration not stated)	-2.8	13.1µM*	-16.7	?
CN(C)CCNC(=O)/C(=C/c1ccc(-c2cccc(Cl)c2)o1)NC(=O)c1ccccc1	-7.8	13.2%	-14.9	13.1µM*
COc1ccc(C(=O)NC2CCCc3c2cnn3-c2cc(F)cc(F)c2)c(OC)c1OC (configuration not stated)	-0.8	-29.2%	-5.7	4.2%
O=c1c2cnn(-c3ccccc3)c2ncn1Cc1ccco1	13.5	66.2%	-3.1	·
S=c1[nH]c2ncccc2o1	1.8	2.08µM*	13.6	-7.3%
CC(C)(C)OC(=O)N1CCC2(CC1)C(C#N)=C(N)OC1=C2C(=O)CCC1	-2.3	-39.2%	-7.6	-6.5%
CC(C)(C)C(=O)N1CCN(C(c2ccccc2)c2ccccc2)CC1	-4.9	10.4µM*	6.0	11.7µM*
